An excerpt weighted towards active compounds, which were near 3.6% of everything screened.
GALK inhibitor – inhibits human galactokinase. recombinant GALK, Kinase-Glo ATP luminescence, 1 h. Potency, µM (doses to about 57.5 µM), for inactives: top-dose activity, negative = inhibition, most hits filed as inhibitors. 44,000 tested, under 10 active;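 note: plate controls were full GALK reaction for no effect and reaction lacking GALK for full effect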
Target sequence (P51570 whole entry, looked up): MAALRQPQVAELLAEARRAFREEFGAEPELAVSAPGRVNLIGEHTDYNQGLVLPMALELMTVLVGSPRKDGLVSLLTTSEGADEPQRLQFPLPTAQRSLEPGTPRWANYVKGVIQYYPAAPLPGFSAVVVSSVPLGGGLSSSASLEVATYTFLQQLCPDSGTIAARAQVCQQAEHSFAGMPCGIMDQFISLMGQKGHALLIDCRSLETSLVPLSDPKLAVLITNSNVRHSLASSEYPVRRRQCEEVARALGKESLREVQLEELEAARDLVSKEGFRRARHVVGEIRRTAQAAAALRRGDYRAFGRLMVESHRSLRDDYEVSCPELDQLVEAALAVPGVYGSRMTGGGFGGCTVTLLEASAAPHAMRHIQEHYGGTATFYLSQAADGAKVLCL
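Reactions with and without enzyme served as controls. GALK at 5 nM phosphorylates 100 uM galactose using 35 uM ATP (HEPES pH 8.0, Mg2+) for 1 h at RT, with luminescence read 10 min after adding Kinase-Glo Plus.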
GPR32 ag – GPR32 (DRV1) agonism, beta-arrestin recruitment; O75388; CHO-K1 GPR32 beta-arrestin PathHunter luminescence, 90 min; zero percent set by DMSO-only wells; activation, % at 76.9 µM; actives 2.5% (n = 48,000); AID 1346428;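 active = activation of at least 60% and not above a set upper limit, about 1 call in 100 departs from these limits; inconclusive = activation of 40% to 60%, or above that upper limit; inactive = activation under 40%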; note: 0% is about no effect
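CHO-K1 cells stably expressing ProLink-tagged GPR32 and Enzyme Activator-tagged beta-arrestin were seeded at 2,500 cells/well overnight, exposed to compounds for 90 min at 37 °C, then read by beta-Gal complementation chemiluminescence after 1 h detection reagent.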
GALC G270D act – enhancers of human galactocerebrosidase G270D mutant activity in cells; P54803; 145M-Twi-hGALC-G270D cells (Twitcher mouse brain line with human GALC G270D), HMU-beta-Gal fluorescence, 48 h; Potency, µM (series often up to 57.5 µM), most hits filed as activators; actives 0.1% (n = 45,000); note: potency is the fitted concentration of half-maximal effect; 0% is about no effect; nearly all actives have a fitted effect of over 65% in size
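Brain-derived Twitcher mouse 145M-Twi cells stably expressing human GALC-G270D or wild-type GALC, treated live, then residual GALC activity read by fluorescence of HMU-b-Gal substrate (0.1 mM final) in citrate-phosphate buffer pH 5.2 with sodium taurocholate. Signal increase indicates enhancement.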
NTMT1 inhibitor – blocks human N-terminal methyltransferase 1 activity. Q9BV86. NTMT1 MTase-Glo SAH luminescence, purified enzyme. Potency, µM (highest dose often 114 µM), for inactives: at the highest dose activity change, negative = inhibition, actives largely listed as inhibitors. actives 2.5% (n = 59,000);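 note: potency is the fitted concentration of half-maximal effect; plate controls were DMSO vehicle for no effect and no enzyme for full effect; nearly all actives have a fitted effect of over 65% in size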
Target sequence (Q9BV86 whole entry, looked up): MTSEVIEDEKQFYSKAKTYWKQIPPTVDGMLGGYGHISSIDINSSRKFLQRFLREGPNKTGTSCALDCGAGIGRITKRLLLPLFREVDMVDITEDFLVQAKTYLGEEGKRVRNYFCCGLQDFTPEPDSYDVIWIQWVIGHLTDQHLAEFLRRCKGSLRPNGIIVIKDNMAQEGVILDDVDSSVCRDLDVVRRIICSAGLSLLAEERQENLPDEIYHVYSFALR
B2AR arrestin ag – ADRB2 beta-arrestin recruitment; P07550; HTLA Tango cells, beta-arrestin recruitment, luciferase luminescence, 18 h; Potency, µM (series often up to 46.1 µM), usual class: activators; 44,000 tested, under 10 active; AID 1347077;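 note: potency is the fitted concentration of half-maximal effect; 0% = DMSO and full agonism = EC100 isoproterenol or metaproterenol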
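Tango cells expressing recombinant beta2-AR and beta-arrestin were treated with compounds (up to 46 microM titration) in DMEM with 1% FBS for 18 hr at 37 degrees C. Beta-arrestin recruitment drove tTA-dependent luciferase, read by luminescence; curves were fitted and classed.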
* hit, by the source's call; ! = a repeat was not active; [ ] = another dose, or the depositor's remark. Unless noted, calls come from the whole dose curve; as a rule, active = well fitted curve in the direction sought with a large enough effect; inconclusive = small, poorly fitted or top-dose-only effect, or another doubt; inactive = no such curve, though single readings can be large; an effect the other way counts as inactive or inconclusive.

How did COc1ccc2c(c1)C=C1Cn3c-2c(C2CCCCC2)c2ccc(cc23)C(=O)NS(=O)(=O)N(C)CCOCCN(C)C1=O do in these assays?
NTMT1 inhibitor: 45µM*

Results for c1nc(NCC2CCCO2)c2ccc(-c3ccc4c(c3)OCO4)cc2n1 (stereo not given) ?
NTMT1 inhibitor: -19%[57.5 µM]

How did COc1cccc(CNc2ccc(S(=O)(=O)Nc3cccc4ccccc34)cc2)c1O do in these assays?
NTMT1 inhibitor: 4%

How did Cn1ccc2c(OCC(=O)NCc3ccccc3Cl)cccc2c1=O do in these assays?
GALK inhibitor: -7%; GPR32 ag: 86*; GALC G270D act: inactive; NTMT1 inhibitor: 15%; B2AR arrestin ag: inactive

What do the screens show for `Cn1cc(C2=C(c3cn(CCCSC(=N)N)c4ccccc34)C(=O)NC2=O)c2ccccc21`?
NTMT1 inhibitor: 3.2µM*

How did COC(=O)c1ccccc1NC(=O)Cn1nnc(-c2ccc(OC)cc2)n1 do in these assays?
GALK inhibitor: 2%; GPR32 ag: -1; GALC G270D act: inactive; NTMT1 inhibitor: 5%; B2AR arrestin ag: inactive

Results for CCOc1cc2c(c(F)c1OCC)C(=N)N(CC(=O)c1cc(N3CCOCC3)c(OC)c(C(C)(C)C)c1)C2 ?
NTMT1 inhibitor: 32µM*!

How did CCCCCc1ccc(/C=C/[C@H](O)[C@@H](CO)NC)cc1 do in these assays?
NTMT1 inhibitor: 9%

Results for Cc1coc2cc3oc(=O)c(CC(=O)N4CCCCC4)c(C)c3cc12 ?
GALK inhibitor: 3%; GPR32 ag: -7; GALC G270D act: inactive; NTMT1 inhibitor: 12%; B2AR arrestin ag: inactive

How did CCCn1cnc2c(NCc3ccccc3)nc(N[C@H](CC)CO)nc21 do in these assays?
NTMT1 inhibitor: 10%[57.5 µM]

What do the screens show for `COc1cc(C)c(C(=O)OC2C(C)OC(OC3CCC(C)C4C3C=C(C)C3/C(C)=C\CC/C(C)=C/C5(C)C=C(C(=O)O)C(C)CC56OC(=O)/C(=C(\O)C34C)C6=O)C(O)C2O)c(OC)c1` (stereo not given)?
NTMT1 inhibitor: 8%[12.6 µM]

What do the screens show for `O=C(Cc1ccc(Cl)c(Cl)c1)Nc1ccc(S(=O)(=O)Nc2cncnc2)cc1`?
NTMT1 inhibitor: 17%

Results for CCOc1ccc(CNC(=O)Cn2ccc3cc(S(=O)(=O)N4CCCCC4)ccc32)cc1 ?
GALK inhibitor: -1%; GPR32 ag: 77*; GALC G270D act: inactive; NTMT1 inhibitor: -2%; B2AR arrestin ag: inactive

How did Cc1oc2ncnc(N3CCOCC3)c2c1C(=O)N(Cc1ccccc1)C(C)C do in these assays?
GALK inhibitor: 1%; GPR32 ag: -13; GALC G270D act: inactive; NTMT1 inhibitor: inconclusive; B2AR arrestin ag: inactive

Results for Fc1cc(Nc2nc(-c3ccncc3)nc3ccccc23)ccc1-c1ccncc1 ?
NTMT1 inhibitor: -1%

What do the screens show for `CNC(=O)CN1CCC(Oc2cc3c(Nc4cccc(Cl)c4F)ncnc3cc2OC)CC1`?
NTMT1 inhibitor: 35µM*

What do the screens show for `COc1ccc(-c2cc3ccc(O)c(CN4CCCC(C)C4)c3oc2=O)cc1OC` (stereo not given)?
GALK inhibitor: 0%; GPR32 ag: 0; GALC G270D act: 22µM*; NTMT1 inhibitor: 20%; B2AR arrestin ag: inactive

Results for O=C(Cc1ccc(Cl)c(Cl)c1)Nc1ccc(S(=O)(=O)Nc2cccc(C(=O)O)c2)cc1 ?
NTMT1 inhibitor: -13%

Results for Cc1n[nH]c(C)c1S(=O)(=O)N1CCCC(C(=O)Nc2ccc(Cl)cc2)C1 (stereo not given) ?
GALK inhibitor: 0%; GPR32 ag: 107*; GALC G270D act: inactive; NTMT1 inhibitor: -3%; B2AR arrestin ag: inactive

How did CC(=O)Nc1ccc(NC(=O)C(NS(=O)(=O)c2ccc(Br)s2)c2ccccc2)cc1 (stereo not given) do in these assays?
GALK inhibitor: -1%; GPR32 ag: -8; GALC G270D act: inactive; NTMT1 inhibitor: -9%; B2AR arrestin ag: inactive

What do the screens show for `C#CC(C)(CC)NC(=O)Cn1nnc(-c2ccc(OCc3ccccc3F)cc2)n1` (stereo not given)?
GALK inhibitor: -3%; GPR32 ag: 91*; GALC G270D act: inactive; NTMT1 inhibitor: -1%; B2AR arrestin ag: inactive

Results for CC(C)c1ccc(NC(=O)CCNS(=O)(=O)c2cccc3nsnc23)cc1 ?
GALK inhibitor: -2%; GPR32 ag: 75*; GALC G270D act: inactive; NTMT1 inhibitor: 0%; B2AR arrestin ag: inactive

What do the screens show for `FC(F)(F)c1cccc(-n2cc(-c3ccccc3)c3c(N4CCCCC4)ncnc32)c1`?
GALK inhibitor: 2%; GPR32 ag: -10; GALC G270D act: inactive; NTMT1 inhibitor: 10%; B2AR arrestin ag: inactive

How did Cc1ccc2scc(N3CCN(c4cccc(C(F)(F)F)c4)CC3)c(=O)c2c1 do in these assays?
GALK inhibitor: 2%; GPR32 ag: -23; GALC G270D act: inactive; NTMT1 inhibitor: -6%; B2AR arrestin ag: inactive

How did CCc1ccc(NC(=O)Cn2nnc(-c3ccccc3N)n2)cc1 do in these assays?
GALK inhibitor: 4%; GPR32 ag: 62*; GALC G270D act: inactive; NTMT1 inhibitor: 2%; B2AR arrestin ag: inactive

How did O=C(Nc1ccc(F)cc1)c1ccc2c(c1)NC(=O)c1ccccc1S2 do in these assays?
GALK inhibitor: 11%; GPR32 ag: 76*; B2AR arrestin ag: inactive

Results for CC1CCCC(SCC(O)C(=O)O)CC(=O)c2c(O)cc(O)cc2CC(=O)O1 (stereo not given) ?
NTMT1 inhibitor: 0%[29.8 µM]

Results for Cc1cc(OCC(O)CN2CCN(c3cccc(Cl)c3)CC2)ccc1Cl (stereo not given) ?
GALK inhibitor: 1%; GPR32 ag: 70*; GALC G270D act: inactive; NTMT1 inhibitor: -8%; B2AR arrestin ag: inactive

How did COC(=O)N(CC(=O)O)Cc1cccc(OCc2nc(-c3ccc(Cl)cc3)oc2C)c1 do in these assays?
NTMT1 inhibitor: 9%

What do the screens show for `Cc1ccc(-c2ccc(=O)n(CC(=O)N(C3CCCCC3)C3CC3)n2)cc1`?
NTMT1 inhibitor: 2%

What do the screens show for `Cc1ccc(OCc2nc(-c3ccc(C(=O)NCCc4ccc(S(N)(=O)=O)cc4)cc3)oc2C)cc1`?
GALK inhibitor: 7%; GPR32 ag: 82*; GALC G270D act: inactive; NTMT1 inhibitor: -3%; B2AR arrestin ag: inactive

Screening data from PubChem BioAssay.
